From PubChem BioAssay AID431 (Sanford-Burnham Center for Chemical Genomics, 2006)
Out of some 63,000 compounds screened, about 1,100 (1.7%) were called active. For the sample, actives were picked, then their nearest neighbours and some compounds at random. Measured potencies and affinities stand elsewhere. Unmarked numbers belong to inactive results.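 Rule for the calls: active = compounds whose percent cytotoxicity in the single-dose primary screen, scaled between solvent and toxic-drug controls, exceeds 50; inactive = the rest.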

experiment: cytotoxicity in KRAS-transformed pancreatic duct cells, primary screen, cell-based, fluorescence, HTS (AID 431); conditions: HPDE-C7K KRASV12 cells, Alamar Blue viability, 48 h; at 10 µM; stronger effect = higher value;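 note: 0% = DMSO solvent wells and 100% = doxorubicin-treated wells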

SMILES	cytotoxicity
O=S(=O)(c1cccc(Cl)c1)N1CCCC1	-5.7%
Cc1nc2ccc(C(=O)c3ccccc3)cc2[nH]1	1.1%
Cc1cc(-c2cc(-c3ccc(Cl)cc3)nc(N)c2C#N)co1	92% (active)
CCCCCC(=O)Nc1cccc(-c2nc3ncccc3o2)c1	-7%
Cc1onc(-c2c(F)cccc2Cl)c1C(=O)OCC(=O)NCc1ccco1	0.8%
COC(=O)c1sccc1NC(=O)c1ccncc1	5.9%
Cc1cccc(-c2noc(CCc3ccccc3)n2)c1	4.2%
Cc1cccc(NC(=O)CSc2nnc(-c3ccccc3)n2N)c1C	-15%
COc1ccc(C2CC(=O)N3C(=C2C#N)SCC3(O)c2ccccc2)cc1 (configuration not stated)	12.5%
COC(=O)COc1ccc(S(=O)(=O)NCCC2=CCCCC2)cc1	-11.9%
CC(C)OC(=O)c1cc(=O)[nH]c2ccccc12	13.4%
O=C(Nc1cc(C(=O)N2CCOCC2)ccc1N1CCCC1)c1cccs1	-2.1%
CCN(CC)S(=O)(=O)c1cccc(-c2nnc(SCC(=O)NC)n2CCc2ccccc2)c1	-3%
Cc1nc2ccccc2n1-c1ccccc1	-12.4%
COC(=O)C1=C(C)NC(C)=C(C(=O)OC)C1c1ccc(OC(=O)c2ccco2)cc1	11%
Cc1ccccc1NC(=O)N1C2CCCC1CC(NC(=O)C1CC1)C2 (configuration not stated)	54.6% (active)
Cc1onc(-c2ccccc2)c1C(=O)N1CCCN(C(=O)c2c(-c3ccccc3)noc2C)CC1	-5.2%
COc1cc(-c2nnc3sc(-c4ccncc4)nn23)cc(OC)c1OC	-1.5%
O=C(c1cc(Cl)ccc1Cl)N1CCN(c2ccccn2)CC1	1.5%
CC1CCCCN1S(=O)(=O)c1ccc(C(=O)Nc2nnc(-c3ccccc3Cl)o2)cc1 (configuration not stated)	56.7% (active)
Nc1ccc(-n2c(N)c(C(=O)NCc3ccc4c(c3)OCO4)c3nc4ccccc4nc32)cc1	35.9%

SMILES	cytotoxicity
CCCCn1c(=O)cc(O)c2ccccc21	-12.7%
Oc1cccc(-c2nc3ccccc3s2)c1	0.9%
Cc1nn(Cc2ccc(C(=O)NC3CCCCC3)o2)c(C)c1Br	10.5%
COc1ccc(-c2[nH]c(-c3cccc(OC)c3)nc2SCC(=O)NCc2ccco2)cc1	50.4% (active)
COc1cc(C)c(CNc2ccc(OC)c(OC)c2)cc1C	21.6%
Cc1cccc(OCCn2c(=O)n(C)c3ccccc32)c1	2.1%
COC(=O)c1ccc(C)c(NS(=O)(=O)c2ccc3c(c2)OCCO3)c1	59.3% (active)
O=c1[nH]c2cc3c(cc2cc1CN(CCc1ccccc1)Cc1nnnn1C1CCCC1)OCCO3	-11.1%
O=C(CSc1nnc(-c2ccccn2)n1Cc1ccccc1)NC1CCCC1	-15.2%
Nn1c(Nc2ccccc2)nc2sc3c(c2c1=O)CCC3	61.4% (active)
CCOC(=O)c1cc2c(=O)n3cccc(C)c3nc2n(CCc2ccccc2)c1=N	-6.7%
COc1ccc2c(c1)sc1nc(-c3ccccc3)cn12	53.3% (active)
CC(=O)Nc1cccc(OCC(O)Cn2cnc3ccccc32)c1 (configuration not stated)	3.6%
COCCNC(=O)c1c(N)n(-c2cccc(C)c2)c2nc3ccccc3nc12	26.4%
CC(C)(NO)/C(=N/O)c1ccc(Br)cc1	-3.6%
Cc1nn(C)c(C)c1S(=O)(=O)NC1CCCC1	-13%
CCN1CCc2c(C#N)c(N3CCCCC3)nc(NCc3ccccc3)c2C1	51.6% (active)
Cc1cc(N2C(=O)C(=O)/C(=C(/O)c3ccc(F)cc3)C2c2ccc(Cl)cc2)no1 (configuration not stated)	37.6%
CCOC(=O)N1CCN(c2cc(NCCC(=O)O)c3c4c(onc24)-c2ccccc2C3=O)CC1	61.7% (active)
Cc1nn2c(N3CCN(C(=O)c4ccco4)CC3)cc(C(C)(C)C)nc2c1-c1ccccc1	70.2% (active)
Cc1cccc(Cn2cnc3c(nnn3Cc3ccc(Cl)cc3)c2=O)c1	-2.1%

SMILES	cytotoxicity
CC(=O)Nc1ccc(S(=O)(=O)N(C)c2ccc(O)cc2)cc1	-12.1%
Cc1cc(C(=O)NCCCN2CCOCC2)n(-c2ccccc2)n1	-11.4%
CC(CC1C(C#N)=C(N)OC2=C1C(=O)CCC2)c1ccccc1 (configuration not stated)	-2.7%
Cc1ccc(Cl)cc1N(CC(=O)NC1CCCCC1)S(C)(=O)=O	-5.9%
CSc1ccc(C2C(C#N)=C(N)Oc3c2ccc(=O)c2c(C)oc(C)c32)cc1 (configuration not stated)	-2.3%
CCn1c2ccccc2c2cc(CN3CCN(C(=O)c4ccco4)CC3)ccc21	-16%
CCOC(=O)c1nnn(-c2nonc2N)c1CSc1ccccn1	-3.2%
CC(C)(C)C1CCC2(CC1)C(C#N)=C(SCC(=O)NC1CCCCC1)NC(=O)C2C#N (configuration not stated)	54.5% (active)
O=C(Cc1ccc(Cl)cc1)Nc1ccc(N2CCN(C(=O)c3ccco3)CC2)c(Cl)c1	21.6%
CC(=O)c1ccccc1OCCCN1CCCCC1	1.2%
Nc1cccc(-c2nc3ccc(N)cc3s2)c1	50.7% (active)
COc1cccc(CNc2nc3ccccc3n2CCN2CCCCC2)c1	-17.7%
CCOC(=O)Nc1cc(=O)c2ccccc2o1	38.2%
COc1ccc(CCNC(=O)Cn2c(=O)n(Cc3ccco3)c(=O)c3ccc(Cl)cc32)cc1OC	4.2%
Oc1ccc(-c2nc(-c3ccc(O)c(O)c3)cs2)cc1	79.5% (active)
CC(=O)OC1CC2(C)C(=O)CCC2C2CCc3cc(O)ccc3C12 (configuration not stated)	-12.1%
Cc1[nH]nc2c1C(C(C)C)C(C#N)=C(N)O2 (configuration not stated)	7.9%
O=C(OCc1nnc(-c2ccccc2)o1)c1ccc2c(c1)OCCO2	5.4%
CCOC(=O)CS(=O)(=O)c1nc(-c2ccccc2)cc(C(F)(F)F)n1	34.5%
COc1cccc(Oc2cncnc2-c2ccc(OC)cc2O)c1	21.1%
